Measured values published in PubChem BioAssay (EPA / NIEHS).
Inconclusive results are not listed. Activity calls are given as the source filed them. How the source made its calls: active means hit-call score of the fitted dose curve at least 0.9, where 1 is the maximum; inconclusive means response in the unintended direction; inactive means score below 0.9.

target: Glucocorticoid receptor (Homo sapiens) (UniProt P04150); test: ATG_GR_TRANS: Attagene TRANS-FACTORIAL HepG2 Assay for human Glucocorticoid Receptor (GR) (AID 2282978); settings: HepG2 Attagene TRANS GR reporter, mRNA transcription;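 further: activators score as hits since higher reporter transcript over DMSO is fitted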
Sequence (P04150 whole entry, looked up, the tested form may be a part): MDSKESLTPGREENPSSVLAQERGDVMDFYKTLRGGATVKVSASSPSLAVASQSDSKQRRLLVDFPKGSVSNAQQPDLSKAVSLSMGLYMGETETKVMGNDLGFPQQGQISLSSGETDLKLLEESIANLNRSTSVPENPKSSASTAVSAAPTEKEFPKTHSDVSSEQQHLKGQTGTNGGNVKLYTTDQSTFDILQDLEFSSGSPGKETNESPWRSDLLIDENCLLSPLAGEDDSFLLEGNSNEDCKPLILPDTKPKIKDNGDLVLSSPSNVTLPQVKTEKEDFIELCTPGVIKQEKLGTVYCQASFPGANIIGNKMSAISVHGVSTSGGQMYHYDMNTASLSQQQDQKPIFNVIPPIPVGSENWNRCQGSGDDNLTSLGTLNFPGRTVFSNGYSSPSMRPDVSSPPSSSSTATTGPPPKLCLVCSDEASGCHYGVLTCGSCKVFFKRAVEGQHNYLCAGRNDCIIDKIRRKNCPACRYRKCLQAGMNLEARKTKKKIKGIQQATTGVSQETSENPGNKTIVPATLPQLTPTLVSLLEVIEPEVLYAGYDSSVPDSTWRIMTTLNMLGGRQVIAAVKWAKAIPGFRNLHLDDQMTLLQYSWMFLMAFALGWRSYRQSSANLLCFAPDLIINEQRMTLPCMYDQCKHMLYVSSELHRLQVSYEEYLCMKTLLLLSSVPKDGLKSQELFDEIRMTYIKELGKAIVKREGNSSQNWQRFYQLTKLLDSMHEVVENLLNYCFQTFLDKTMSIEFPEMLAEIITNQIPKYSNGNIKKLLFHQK
How it was run: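 In this trans-factorial format, exogenous NR-GAL4 chimeric proteins in transfected HepG2 cells regulate GAL4-UAS reporter transcription. After 24 h treatment, reporter mRNA induction relative to DMSO is read by RT-PCR and capillary electrophoresis.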

Question: `Cc1ccc(O)cn1` was tested. Which outcome did it give?
Answer: The outcome was “inactive”.

Question: How did the outcome turn out when `C[Si](C)O[Si](C)C` was run?
Answer: The outcome was “inactive”.

Question: How did the outcome turn out when `F[Si-2](F)(F)(F)(F)F` was run?
Answer: The outcome was “inactive”.

Question: For `CCOC(OCC)OCC`, which outcome is on record?
Answer: The outcome was “inactive”.

Question: With `COc1ccccc1C=O` as the compound, how does the outcome read?
Answer: Its outcome is “inactive”.

Question: How did the outcome turn out when `CC1CCCCC1` was run?
Answer: Its outcome is “inactive”.

Question: With `CCC(Cc1c(I)cc(I)c(N)c1I)C(=O)O` (centres undefined) as the compound, how does the outcome read?
Answer: The outcome was “inactive”.

Question: How did the outcome turn out when `NCC(F)(F)C(F)(F)C(F)(F)C(F)(F)C(F)(F)C(F)(F)C(F)(F)C(F)(F)F` was run?
Answer: Its outcome is “inactive”.

Question: How did the outcome turn out when `CCN(CC)c1ccc(C=O)c(O)c1` was run?
Answer: The outcome was “inactive”.

Question: Which outcome does the source give for `CCCCOC(=O)C(C)O` (centres undefined) here?
Answer: Its outcome is “inactive”.

Question: Which outcome does the source give for `O=C(Cl)c1ccc(Cl)cc1Cl` here?
Answer: The outcome was “inactive”.

Question: With `O=C(O)CCC(F)(F)C(F)(F)C(F)(F)C(F)(F)C(F)(F)C(F)(F)C(F)(F)F` as the compound, how does the outcome read?
Answer: Its outcome is “inactive”.

Question: For `CC(C)(C)c1cc(CCC(=O)NCCCCCCNC(=O)CCc2cc(C(C)(C)C)c(O)c(C(C)(C)C)c2)cc(C(C)(C)C)c1O`, which outcome is on record?
Answer: The outcome was “inactive”.

Question: Which outcome does the source give for `CCc1ccc(C)nc1` here?
Answer: Its outcome is “inactive”.

Question: Which outcome does the source give for `CN(C)C(C)(C)CO` here?
Answer: The outcome was “inactive”.

Question: Which outcome does the source give for `O=S(=O)(O)CCC(F)(F)C(F)(F)C(F)(F)C(F)(F)C(F)(F)C(F)(F)C(F)(F)C(F)(F)F` here?
Answer: Its outcome is “inactive”.

Question: `Cc1cc(O)c(C(C)(C)C)cc1C(C)(C)C` was tested. Which outcome did it give?
Answer: Its outcome is “inactive”.

Question: For `O=C(O)C(F)(F)C(F)(F)C(F)(F)C(F)(F)C(F)(F)C(F)(F)C(F)F`, which outcome is on record?
Answer: Its outcome is “inactive”.

Question: With `CCOCOCC` as the compound, how does the outcome read?
Answer: Its outcome is “inactive”.

Question: How did the outcome turn out when `CCCCCCCCCCCC(=O)Cl` was run?
Answer: The outcome was “inactive”.

Question: How did the outcome turn out when `OCC(F)(F)C(F)(F)C(F)(F)C(F)(F)C(F)(F)C(F)(F)CO` was run?
Answer: Its outcome is “inactive”.

Question: `O=C1c2ccccc2C(=O)c2c(Cl)cccc21` was tested. Which outcome did it give?
Answer: Its outcome is “inactive”.

Question: `CC1=CCC2C(=O)OC(=O)C2C1` (centres undefined) was tested. Which outcome did it give?
Answer: The outcome was “inactive”.

Question: `NC(=O)C(F)(F)C(F)(F)C(F)(F)C(F)(F)C(F)(F)C(F)(F)C(F)(F)F` was tested. Which outcome did it give?
Answer: Its outcome is “inactive”.

Question: Which outcome does the source give for `O=C1C=CC(=O)N1c1ccc(Cc2ccc(N3C(=O)C=CC3=O)cc2)cc1` here?
Answer: Its outcome is “inactive”.

Question: `NS(=O)(=O)C(F)(F)C(F)(F)C(F)(F)C(F)(F)C(F)(F)C(F)(F)F` was tested. Which outcome did it give?
Answer: Its outcome is “inactive”.

Question: `CCN(CC)c1ccc(N=Nc2ccccc2)cc1` was tested. Which outcome did it give?
Answer: The outcome was “inactive”.

Question: Which outcome does the source give for `C=CCOC(=O)CC(C)C` here?
Answer: Its outcome is “inactive”.

Question: Which outcome does the source give for `CCCCCCCCCCCCCC[P+](CCCC)(CCCC)CCCC` here?
Answer: Its outcome is “inactive”.

Question: Which outcome does the source give for `O=C(O)C(F)(F)C(F)(F)C(F)(F)OC(F)(C(F)(F)F)C(F)(F)F` here?
Answer: Its outcome is “inactive”.

Question: With `CC(C)C(=O)OCc1ccccc1` as the compound, how does the outcome read?
Answer: Its outcome is “inactive”.

Question: `CCCCCCCCCCCCC[N+](C)(C)Cc1ccccc1` was tested. Which outcome did it give?
Answer: The outcome was “inactive”.

Question: Which outcome does the source give for `FC(F)(F)C(F)(F)C(F)(F)C(F)(F)C(F)(F)C(F)(F)CC[Si](Cl)(Cl)Cl` here?
Answer: The outcome was “inactive”.

Question: With `C=CC(=O)OCC(F)(F)C(F)(F)C(F)(F)C(F)(F)C(F)(F)C(F)(F)C(F)(F)C(F)F` as the compound, how does the outcome read?
Answer: The outcome was “inactive”.

Question: `CCc1cccc(C)c1N(C(=O)C(=O)O)C(C)COC` (centres undefined) was tested. Which outcome did it give?
Answer: The outcome was “inactive”.

Question: `CC(=O)C=O` was tested. Which outcome did it give?
Answer: The outcome was “inactive”.

Question: How did the outcome turn out when `O=C(c1ccccc1)c1ccc(O)cc1O` was run?
Answer: The outcome was “inactive”.

target: Bile acid receptor (Homo sapiens) (UniProt Q96RI1); test: ATG_FXR_TRANS: Attagene TRANS-FACTORIAL HepG2 Assay for Farnesoid X Receptor (FXR) (AID 2282979); settings: HepG2 Attagene TRANS FXR-GAL4 reporter transcription;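 further: hits raise reporter mRNA above DMSO so AC50 marks FXR activation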
Sequence (Q96RI1 whole entry, looked up, the tested form may be a part): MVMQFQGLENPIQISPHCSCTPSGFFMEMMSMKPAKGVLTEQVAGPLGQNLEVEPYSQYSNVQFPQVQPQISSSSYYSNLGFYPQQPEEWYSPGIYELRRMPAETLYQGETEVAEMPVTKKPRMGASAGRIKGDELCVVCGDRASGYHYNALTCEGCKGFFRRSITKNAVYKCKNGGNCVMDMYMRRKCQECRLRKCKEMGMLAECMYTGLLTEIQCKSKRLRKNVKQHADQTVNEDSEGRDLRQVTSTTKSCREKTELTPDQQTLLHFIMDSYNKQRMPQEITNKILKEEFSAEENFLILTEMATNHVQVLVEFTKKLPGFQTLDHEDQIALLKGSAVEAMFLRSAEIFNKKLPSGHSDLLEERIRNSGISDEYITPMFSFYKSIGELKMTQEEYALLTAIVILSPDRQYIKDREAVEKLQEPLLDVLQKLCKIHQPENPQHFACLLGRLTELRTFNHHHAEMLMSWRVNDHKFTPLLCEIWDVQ
How it was run: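 Chimeric FXR-GAL4 activity in transiently transfected human HepG2 liver cells is scored as induction of reporter mRNA after 24 h of dosing. Detection uses RT-PCR with fluorescent labelling and capillary electrophoresis, with DMSO serving as baseline.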

Question: For `Cc1ccc(O)cn1`, which outcome is on record?
Answer: Its outcome is “inactive”.

Question: Which outcome does the source give for `C[Si](C)O[Si](C)C` here?
Answer: The outcome was “inactive”.

Question: With `F[Si-2](F)(F)(F)(F)F` as the compound, how does the outcome read?
Answer: The outcome was “inactive”.

Question: For `CCOC(OCC)OCC`, which outcome is on record?
Answer: The outcome was “inactive”.

Question: For `COc1ccccc1C=O`, which outcome is on record?
Answer: Its outcome is “inactive”.

Question: For `CC1CCCCC1`, which outcome is on record?
Answer: The outcome was “inactive”.

Question: `CCC(Cc1c(I)cc(I)c(N)c1I)C(=O)O` (centres undefined) was tested. Which outcome did it give?
Answer: Its outcome is “inactive”.

Question: `NCC(F)(F)C(F)(F)C(F)(F)C(F)(F)C(F)(F)C(F)(F)C(F)(F)C(F)(F)F` was tested. Which outcome did it give?
Answer: Its outcome is “inactive”.

Question: For `CCN(CC)c1ccc(C=O)c(O)c1`, which outcome is on record?
Answer: Its outcome is “inactive”.

Question: For `CCCCOC(=O)C(C)O` (centres undefined), which outcome is on record?
Answer: Its outcome is “inactive”.

Question: With `O=C(Cl)c1ccc(Cl)cc1Cl` as the compound, how does the outcome read?
Answer: The outcome was “inactive”.

Question: For `O=C(O)CCC(F)(F)C(F)(F)C(F)(F)C(F)(F)C(F)(F)C(F)(F)C(F)(F)F`, which outcome is on record?
Answer: The outcome was “inactive”.

Question: With `CC(C)(C)c1cc(CCC(=O)NCCCCCCNC(=O)CCc2cc(C(C)(C)C)c(O)c(C(C)(C)C)c2)cc(C(C)(C)C)c1O` as the compound, how does the outcome read?
Answer: Its outcome is “inactive”.

Question: For `CCc1ccc(C)nc1`, which outcome is on record?
Answer: Its outcome is “inactive”.

Question: With `CN(C)C(C)(C)CO` as the compound, how does the outcome read?
Answer: Its outcome is “inactive”.

Question: Which AC50 does the source give for `O=S(=O)(O)CCC(F)(F)C(F)(F)C(F)(F)C(F)(F)C(F)(F)C(F)(F)C(F)(F)C(F)(F)F` here?
Answer: Its AC50 is 40 µM (active).

Question: For `Cc1cc(O)c(C(C)(C)C)cc1C(C)(C)C`, which outcome is on record?
Answer: The outcome was “inactive”.

Question: Which outcome does the source give for `O=C(O)C(F)(F)C(F)(F)C(F)(F)C(F)(F)C(F)(F)C(F)(F)C(F)F` here?
Answer: The outcome was “inactive”.

Question: With `CCOCOCC` as the compound, how does the outcome read?
Answer: Its outcome is “inactive”.

Question: How did the outcome turn out when `CCCCCCCCCCCC(=O)Cl` was run?
Answer: The outcome was “inactive”.

Question: How did the outcome turn out when `OCC(F)(F)C(F)(F)C(F)(F)C(F)(F)C(F)(F)C(F)(F)CO` was run?
Answer: The outcome was “inactive”.

Question: Which outcome does the source give for `O=C1c2ccccc2C(=O)c2c(Cl)cccc21` here?
Answer: The outcome was “inactive”.

Question: For `CC1=CCC2C(=O)OC(=O)C2C1` (centres undefined), which outcome is on record?
Answer: The outcome was “inactive”.

Question: With `NC(=O)C(F)(F)C(F)(F)C(F)(F)C(F)(F)C(F)(F)C(F)(F)C(F)(F)F` as the compound, how does the outcome read?
Answer: Its outcome is “inactive”.

Question: Which outcome does the source give for `O=C1C=CC(=O)N1c1ccc(Cc2ccc(N3C(=O)C=CC3=O)cc2)cc1` here?
Answer: The outcome was “inactive”.

Question: For `NS(=O)(=O)C(F)(F)C(F)(F)C(F)(F)C(F)(F)C(F)(F)C(F)(F)F`, which outcome is on record?
Answer: Its outcome is “inactive”.

Question: Which outcome does the source give for `CCN(CC)c1ccc(N=Nc2ccccc2)cc1` here?
Answer: Its outcome is “inactive”.

Question: With `C=CCOC(=O)CC(C)C` as the compound, how does the outcome read?
Answer: Its outcome is “inactive”.

Question: How did the outcome turn out when `CCCCCCCCCCCCCC[P+](CCCC)(CCCC)CCCC` was run?
Answer: The outcome was “inactive”.

Question: For `O=C(O)C(F)(F)C(F)(F)C(F)(F)OC(F)(C(F)(F)F)C(F)(F)F`, which outcome is on record?
Answer: Its outcome is “inactive”.

Question: Which outcome does the source give for `CC(C)C(=O)OCc1ccccc1` here?
Answer: The outcome was “inactive”.

Question: `CCCCCCCCCCCCC[N+](C)(C)Cc1ccccc1` was tested. Which outcome did it give?
Answer: The outcome was “inactive”.

Question: With `FC(F)(F)C(F)(F)C(F)(F)C(F)(F)C(F)(F)C(F)(F)CC[Si](Cl)(Cl)Cl` as the compound, how does the outcome read?
Answer: The outcome was “inactive”.

Question: How did the outcome turn out when `C=CC(=O)OCC(F)(F)C(F)(F)C(F)(F)C(F)(F)C(F)(F)C(F)(F)C(F)(F)C(F)F` was run?
Answer: The outcome was “inactive”.

Question: For `CCc1cccc(C)c1N(C(=O)C(=O)O)C(C)COC` (centres undefined), which outcome is on record?
Answer: Its outcome is “inactive”.

Question: `CC(=O)C=O` was tested. Which outcome did it give?
Answer: The outcome was “inactive”.

Question: Which outcome does the source give for `O=C(c1ccccc1)c1ccc(O)cc1O` here?
Answer: Its outcome is “inactive”.
